Results with a measured potency or affinity are listed apart. Calls of active or inactive are those of the source.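 The calls were made as follows, unless noted: active = signal drop whose fitted half-maximal concentration is at most twice the top valid dose, in every test run; inconclusive = mixed calls across runs, poor fit, or flat 30 to 70% inhibition; inactive = wrong direction, flat within 30%, or potency beyond limit.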

A short description of one test: PAX8 transcriptional activity inhibition in RMG-I – RMG-I cells, luciferase, cherry-pick, dose response (AID 687027;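 active = every replicate test run called active, with the signal dropping as expected and potency within twice the top valid dose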). The following applies: RMG-I TPO-Luc reporter, SteadyGlo luminescence, 24 h; series mostly up to 35 µM.
With `CCOc1ccc(-n2c(=S)sc3c(=O)[nH]c(SCC(=O)NCC4CCCO4)nc32)cc1` (stereo unspecified), the molecule was classed as inactive. Take `Cc1cc(CN(C)C(=O)c2cc(COc3ccc4ncccc4c3)on2)on1`: the outcome was inactive. On the same count and under the same terms, next, `COc1ccc(C(=O)NC(=S)NNC(=O)c2c(-c3ccccc3)noc2C)cc1`: “inactive”; `C[C@@H]1CN([C@@H](C)CO)S(=O)(=O)c2ccc(C#Cc3ccncc3)cc2O[C@@H]1CN(C)C(=O)C1CCCCC1`: “inactive”. The same measure, in the same setting: next, `CNC[C@H]1Oc2ccc(NC(=O)NC(C)C)cc2CC(=O)N([C@@H](C)CO)C[C@@H]1C`: “inactive”. Consider `CNC[C@@H]1Oc2ccc(NC(=O)NC(C)C)cc2CC(=O)N([C@@H](C)CO)C[C@@H]1C`, for which the call was inactive. Regarding `CCSc1cc(N2CCOCC2)nc(-c2ccc(Cl)cc2)n1`, the result was inactive.

A short description of another test: RMG-1 ovarian cancer cell viability loss – cherry-pick, dose response (AID 687029).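 Also: cells exposed to compound for 96 hours.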 The conditions noted are these: RMG-1 viability, CellTiterGlo ATP luminescence, 96 h; series mostly up to 35 µM.
For `COc1ccc(N(C(=O)CCl)C(C(=O)NCCc2ccccc2)c2cccs2)cc1` (stereo unspecified), the call was inactive. Turning to `Nc1nc(N)c2c(ccc3c2ccn3Cc2cccc([N+](=O)[O-])c2)n1`, the molecule was called inactive. Turning to `Cc1nn(-c2ccccc2)c(Cl)c1CN(C(=O)CCl)c1cccc2ccccc12`, the molecule was called inactive. With `CC(=O)/C=C/n1c(=S)oc2ccccc21`, the molecule was called inactive.

On to `C=C1C(=O)C23C(O)C1CCC2C12CCCC(C)(COC(C)=O)C1C(O)C3(O)OC2` (stereo unspecified), for which the molecule was called inactive. For `CC(=NNc1ccc2ccccc2n1)c1ccccn1`, the outcome was inactive. With `CCN1CCN(Cc2ccc(NC(=O)c3ccc(C)c(NC(=O)C(=O)c4c[nH]c5ccccc45)c3)cc2C(F)(F)F)CC1`, the call was inactive. The same measure, in the same setting: next, `CCS(=O)(=O)c1ccc(N=Nc2ccc(O)c3ncccc23)c(OC)c1`: “inactive”.

Consider `O=C(CCCCCCC(=O)Nc1ccccc1)NO`, for which the molecule was classed as inactive.

(Values after PubChem BioAssay.)
